Source: PubChem
POLB inh – blocks human DNA polymerase beta activity. Pol beta primer extension/strand displacement, fluorescence kinetic. 1.3% of 340,000 active. P06746. Potency, µM (doses to about 114 µM), inactives show top-dose activity change, negative = inhibition, usual class: inhibitors; note: % is set by controls: 0 for no effect and ±100 for the full control effect
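Reaction started by 50 nM substrate onto compound-treated Pol beta (10 nM, 15 min preincubation, room temperature); plates read at 0 min and 10 min. Normalized concentration-effect data fitted by four-parameter Hill equation.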
WRN inhibitor – blocks human WRN helicase. Q14191. WRN helicase unwinding, fluorescent forked duplex, kinetic. Potency, µM (series often up to 114 µM), for the others: at the highest dose activity change, negative = inhibition, hits mostly inhibitors. 0.46% of 360,000 active. AID 651768; note: % is set by controls: 0 for no effect and ±100 for the full control effect; nearly all actives have a fitted effect of over 55% in size
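Kinetic fluorescence helicase assay: unwinding of a quenched forked DNA duplex (100 nM final) with 2 mM ATP final raises red fluorescence (525/598 nm). Compounds sat 15 min at room temperature with 20 nM WRN beforehand.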
FEN1 inh – inhibitors of human flap endonuclease 1 | P39748 | Recombinant FEN1 flap cleavage, fluorescence, 15 min | Potency, µM (titrated, usually from 114 µM), for inactives: at the highest dose activity change, negative = inhibition, actives largely listed as inhibitors | 0.35% of 390,000 active | AID 588795; note: % is set by controls: 0 for no effect and ±100 for the full control effect; nearly all actives have a fitted effect of over 65% in size
Target sequence (P39748 whole entry, looked up): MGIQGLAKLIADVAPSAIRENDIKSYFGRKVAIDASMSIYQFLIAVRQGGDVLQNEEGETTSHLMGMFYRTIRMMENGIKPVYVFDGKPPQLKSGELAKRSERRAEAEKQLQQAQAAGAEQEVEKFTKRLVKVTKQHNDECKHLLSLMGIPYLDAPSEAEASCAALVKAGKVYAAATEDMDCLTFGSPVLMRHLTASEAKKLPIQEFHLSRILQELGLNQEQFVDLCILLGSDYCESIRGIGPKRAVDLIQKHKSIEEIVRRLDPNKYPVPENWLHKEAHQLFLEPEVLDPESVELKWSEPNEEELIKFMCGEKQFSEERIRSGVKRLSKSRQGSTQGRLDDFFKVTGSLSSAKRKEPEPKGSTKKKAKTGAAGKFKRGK
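Nuclease activity of 10 nM FEN1 was measured after 15 min of room-temperature exposure to titrated compounds, by adding 50 nM flap substrate and reading plates at 0 and 15 min.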
POLH inh – blocks human DNA polymerase eta activity; 1.2% of 390,000 active; AID 588591; Potency, µM (highest dose often 114 µM), for inactives: at the highest dose activity change, negative = inhibition, most hits filed as inhibitors; recombinant Pol eta, fluorescent DNA replication assay; note: % is set by controls: 0 for no effect and ±100 for the full control effect
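Fluorescent replication assay: 50 nM final substrate added after a 15 min room-temperature compound preincubation with 10 nM enzyme. Signal taken at 0 min and again at 10 min.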
POLI inh – inhibitors of human DNA polymerase iota; Pol iota fluorescent replication assay, 10 min; 1% of 390,000 active; AID 588590; Potency, µM (top dose mostly 115 µM), inactives show at the top dose activity, negative = inhibition, hits mostly inhibitors; Q9UNA4
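Fluorescent replication assay read twice, at 0 min and 10 min after adding 50 nM (final) substrate. Enzyme (10 nM) and compounds were first incubated 15 min at room temperature; enzyme-free buffer wells were negative controls.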
Pol kappa inh – DNA polymerase kappa (human) inhibition | 0.53% of 400,000 active | Q9UBT6 | purified Pol kappa, fluorescent DNA synthesis assay, 10 min | Potency, µM (top dose mostly 107 µM), for the others: at the highest dose activity, negative = inhibition, most hits filed as inhibitors; note: % is set by controls: 0 for no effect and ±100 for the full control effect
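Enzyme at 10 nM met test compounds for 15 min at room temperature. Substrate addition (50 nM final) began the reaction, which was monitored by fluorescence at 0 and 10 min.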
* hit, by the source's call; ? = inconclusive; . = not tested or not shown; ! = not confirmed by another sample; [ ] = another dose, or the depositor's remark. Rows were chosen to be rich in hits. Some 2.4% of all compounds tested hit in one or more screens of this group. Calls come from the whole dose curve; as a rule, active = well fitted curve in the direction sought with a large enough effect; inconclusive = small, poorly fitted or top-dose-only effect, or another doubt; inactive = no such curve, though single readings can be large; an effect the other way counts as inactive or inconclusive. Potency is the fitted concentration of half-maximal effect.

SMILES	POLB inh	WRN inhibitor	FEN1 inh	POLH inh	POLI inh	Pol kappa inh
ClC1=C(Cl)C(Cl)=C(Cl)C1=C/C=C/c1ccccc1	?	-5.8%[57.1 µM]	7.1%	?	44.7µM*	?
N#CC(=Cc1ccc(O)c(O)c1)C(N)=S	2.82µM*	.	.	3.16µM*	6.31µM*	.
CCn1cc(C=C2C(=O)NC(=O)NC2=O)c2ccccc21	?	-26.9%	-5.2%	6.9%	20µM*	-17.4%
C=C1C(O)C2OC3(CCC(/C=C/C(C)C4CC(C)=CC5(OC(CC(C)(O)C(=O)O)CCC5O)O4)O3)CCC2OC1C(O)CC(C)C1OC2(CCCCO2)CCC1C (stereo not given)	.	.	.	.	.	-9.7%[2.39 µM]
CC(=O)O[C@H]1C(=O)[C@@]2(C)C([C@H](OC(=O)c3ccccc3)[C@]3(O)C[C@H](OC(=O)[C@H](O)[C@@H](NC(=O)c4ccccc4)c4ccccc4)C(C)=C1C3(C)C)[C@]1(OC(C)=O)CO[C@@H]1C[C@@H]2OC(=O)[C@H](C)NC(=O)c1ccc(-c2c3ccc(=O)cc-3oc3cc(O)ccc23)c(C(=O)O)c1 (stereo not given in full)	.	.	.	.	.	4.74µM*
O=C1NC(=O)C(=C/C=C/c2coc3ccc(Br)cc3c2=O)C(=O)N1	1.58µM*	.	.	.	.	.
CN(C)c1ccc(/C=C2\C(=O)NC(=O)N(CCc3ccc(F)cc3)C2=O)cc1	2.7%	?	-5.5%	-1.7%	?	-6.9%
NC(CC(=O)O)C1CCCCC1 (stereo not given)	80.9%	.	.	.	.	.
Cc1cc(/C=C/c2ccnc3ccccc23)ccc1N(CCCl)CCCl	.	.	-33.0%	.	?	-13.6%
CN1CCc2cc(O)cc3c2[C@H]1Cc1ccc(O)c(O)c1-3	.	-34.6%	79.4µM*!	4.5%	-20.3%	-5.9%[60.1 µM]
CC(=O)C1=C(O)[C@@H]2[C@@H]3c4c[nH]c5cccc(c45)C[C@@H]3C(C)(C)N2C1=O	.	.	.	.	.	-9.2%[19.4 µM]
C[C@H](N)[C@H](O)c1ccc(O)c(O)c1	.	.	.	.	.	0.752µM*
NC(N)=N/N=C/c1cn(-c2ccccc2)nc1-c1cccs1	28.2µM*	39.3%	-15.6%	-12.0%	-7.7%	-14.8%
CN(C)[C@@H]1C(=O)C(C(N)=O)=C(O)[C@@]2(O)C(=O)C3=C(O)c4c(O)ccc(Cl)c4[C@@](C)(O)C3C[C@@H]12 (stereo not given in full)	?	-9.0%[57.1 µM]	44.7µM*	-13.4%	?	79.4µM*
CCC(C)c1ccc(N2C(=O)NC(=O)/C(=C/c3cccn3CCOc3ccc(C)cc3)C2=O)cc1 (stereo not given)	11.4%	-1.7%[11.6 µM]	-0.1%	6.8%	35.5µM*	-73.7%
CCn1c(=S)sc2c(=O)[nH]c(SCC(=O)Nc3cc(OC)ccc3OC)nc21	-0.4%	-3.5%[11.6 µM]	-8.6%	50.1µM*	?	-17.4%
COc1cc2c(cc1O)[C@@H]1Cc3ccc(OC)c(O)c3CN1CC2	.	15.8%	?	?	10µM*	-4.5%
COc1cc2c(cc1OC)-c1c(OC)c(OC)cc3c1[C@H](C2)[N+](C)(C)CC3	50.1µM*	-6.7%	-21.5%	-1.1%	?	-35.2%
CC1=C2C(=O)C3C(CC=C4C[C@@H](O)CC[C@@]43C)[C@@H]2CC[C@]12O[C@@H]1C[C@H](C)CN[C@H]1C2C (stereo not given in full)	.	.	.	.	.	10.6%[60.1 µM]
Cc1ccc(/C=C2\C(=O)NC(=S)N(c3ccc(F)cc3)C2=O)s1	?	50.1µM*	2.7%	?	?	-19.5%
COc1cccc2c1C(=O)c1c(O)c3c(c(O)c1C2=O)C[C@@](O)(C(=O)CO)C[C@@H]3O[C@H]1C[C@H](N)[C@H](OC2CCCCO2)[C@H](C)O1 (stereo not given in full)	.	.	17.8µM*	.	?	10µM*
Cn1c(O)c(/C=C2\C=c3ccccc3=NC2=O)c(=O)n(C)c1=O	38.9%	5.5%	0.2%	-6.6%	?	12.2%
CCOc1ccc(-n2c(/C=C/c3ccccc3)nc3ccccc3c2=O)cc1	0.4%	.	10.4%	-13.3%	5.3%	-9.1%[60.1 µM]
Cc1c(N=Cc2c(O)n(Cc3ccccc3)c(=O)[nH]c2=O)c(=O)n(-c2ccccc2)n1C	-5.3%	-18.8%[57.1 µM]	7.4%	-18.8%	64.5%	4.4%
O=C(CI)c1ccc(Cl)cc1	.	.	-0.7%	.	1.8%	7.1%
SMILES	POLB inh	WRN inhibitor	FEN1 inh	POLH inh	POLI inh	Pol kappa inh
COc1cccc(CNC(=O)c2cccc(S(=O)(=O)N3CCN(C)CC3)c2)c1	35.4%	?	7.5%	-10.7%	-18.4%	-0.9%
CC(C)Oc1ccc(C2C(C#N)=C(N)Oc3c2c(=O)oc2ccccc32)cc1 (stereo not given)	-7.3%	2.1%	-6.0%	?	4.2%	-15.5%
Cc1ccc(-c2nc(S(=O)(=O)c3ccc(C)cc3)c(SCC(=O)Nc3ccc(F)cc3)o2)cc1	?	.	15.9%	-29.5%	-1.8%	-5.1%
Brc1c(Br)c(Br)c2n[nH]nc2c1Br	5.5%[57.1 µM]	.	?	-2.1%[57.1 µM]	?	?
C#CCOCCOCCOCCNc1nc(N2CCN(C(=O)CCCCCCCCCCNC(=O)[C@H]([C@@H](C)CC)n3cc(CCCCN=C(N)N)nn3)CC2)nc(N2CCN(C(=O)CCCCCCCCCCNC(=O)[C@H](CO)n3cc(CCCCCN)nn3)CC2)n1	.	22.4µM*	25.1µM*	79.4µM*	?	11.9%
CC1CC2CCC(O2)C(C)C(=O)OC(C)CC2CCC(O2)C(C)C(=O)OC(C)CC2CCC(O2)C(C)C(=O)OC(C)CC2CCC(O2)C(C)C(=O)O1 (stereo not given)	.	.	.	.	.	0.2%[60.1 µM]
N#CC(C#N)=Cc1ccc(O)c(O)c1	-12.4%[57.1 µM]	-4.3%	4.3%	7.94µM*!	?	11.2µM*!
CCN(CC)c1ccc(CC2C(=O)N(C)C(=O)N(C)C2=O)cc1	13.0%	20µM*	-27.6%	-21.5%	?	-6.5%
Cc1ccc(N2C(=O)/C(=C/N3CCN(C(=O)c4ccco4)CC3)C(=O)NC2=S)cc1C	-0.7%	?	-13.5%	-7.6%	17.8µM*	-8.2%
C/C=C(\C)C(=O)N[C@@H](c1ccccc1)[C@@H](O)C(=O)O[C@H]1C[C@@]2(O)[C@@H](OC(=O)c3ccccc3)C3[C@](C)(C(=O)[C@H](OC(C)=O)C(=C1C)C2(C)C)[C@@H](O)C[C@H]1OC[C@@]31OC(C)=O (stereo not given in full)	2.0%	1.8%	-0.7%	-17.0%	17.4%	0.2%
COc1ccc(CC2C(=O)N(C)C(=O)N(C)C2=O)c(OC)c1	-14.0%	?	-7.0%	-0.3%	?	-13.2%
c1ccc(CCN2CCCCC2)cc1	.	.	2.9%	.	20.7%	4.5%
C=CCOc1ccc(CC2C(=O)N(C)C(=O)N(C)C2=O)cc1	?	-6.6%[11.6 µM]	2.8%	15.8µM*	?	-16.3%
Oc1ccccc1/C=N/NP(=S)(c1ccccc1)c1ccccc1	10.5%	-11.2%	2.1%	-21.7%	84.5%	-6.8%
S=c1[nH]nc(-c2ccco2)n1Cc1ccccc1	31.6µM*	0.6%	-8.4%	-8.0%	21.2%	-1.4%
CCOc1ccccc1N1C(=O)NC(=O)/C(=C/c2ccc3c4c(cccc24)CC3)C1=O	39.1%	50.1µM*	12.7%	?	-8.1%	-5.2%
Cc1ccc(CC2C(=O)N(C)C(=O)N(C)C2=O)s1	-5.6%	1.3%	-2.5%	2.9%	?	-10.1%
